# KB-V1 MDR tox: qHTS assay for MDR1-selective chemotherapeutics: Primary screen using the drug-selected MDR subline cells KB-V1 | KB-V1 MDR cells viability, CellTiter-Glo, 72 h | Potency, µM (doses to about 46.1 µM), actives largely listed as cytotoxic | 3.4% of 400,000 active | AID 1347076, 2019; also: nearly all actives have a fitted effect of over 60% in size
#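 Following 72 h at 37 degrees C with compound, KB-V1 cell viability was read by CellTiter-Glo luminescence, medium being phenol-red-free DMEM plus 10% FBS; concentration-response parameters came from normalized, curve-fitted qHTS data.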
# KB-3-1 cytotox: qHTS assay for MDR1-selective chemotherapeutics: Primary screen using the parental adenocarcinoma cell KB-3-1; 1.4% of 400,000 active; Potency, µM (doses to about 46.1 µM), actives largely listed as cytotoxic; KB-3-1 viability, CellTiter-Glo ATP luminescence, 72 h; also: nearly all actives have a fitted effect of over 60% in size
#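 Cells are dispensed, compounds pinned in, plates held at 37 °C for 72 h, then CellTiter-Glo is added and luminescence read after 10 minutes. Cell line: parental KB-3-1 in phenol-red-free DMEM, 10% FBS.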
# TDP1 cell noCPT: qHTS for Inhibitors of human tyrosyl-DNA phosphodiesterase 1 (TDP1): qHTS in cells in absence of CPT; 15% of 420,000 active; Potency, µM (titrated, usually from 46.2 µM), for inactives: at the highest dose activity change, negative = growth inhibition, usual class: inhibitors; DT40 Tdp1-/- hTDP1 cells, no CPT, ATP luminescence, 48 h; also: nearly all actives have a fitted effect of over 55% in size
#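 No-CPT arm: Tdp1-/-;hTDP1 DT40 cells (400/well) plus compounds, incubated ≥48 hr at 37 °C. Readout CellTiter-Glo luminescence.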
# HT1080 IDH1KD tx: qHTS for induction of synthetic lethality in tumor cells producing 2HG: qHTS for the HT-1080-IDH1KD cell line | 2% of 360,000 active | HT-1080 IDH1 knockdown viability, ATP luminescence, 48 h | Potency, µM (series often up to 46.1 µM), inactives show top-dose activity, negative = toxicity, hits mostly cytotoxic;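 also: 0% = DMSO wells and -100% = cell-free medium wells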
#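 Viability of IDH1-knockdown HT-1080 fibrosarcoma cells was assessed by CellTiter-Glo after 48 h at 37 °C with titrated compound; concentration-effect curves were classified by fit quality and response size.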
# DT40 TDP1 CPT: qHTS for Inhibitors of human tyrosyl-DNA phosphodiesterase 1 (TDP1): qHTS in cells in presence of CPT; chicken DT40 Tdp1-/-;hTDP1 cells + 20 nM CPT, ATP luminescence, 48 h; Potency, µM (titrated, usually from 46.2 µM), without a hit: top-dose activity change, negative = growth inhibition, usual class: inhibitors; 12% of 420,000 active; AID 686979, 2013; also: nearly all actives have a fitted effect of over 55% in size
#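 Chicken DT40 Tdp1-/- cells stably complemented with human TDP1 were seeded at 400 cells/well in medium containing 20 nM camptothecin, exposed to pin-transferred compounds, and grown at 37 °C for at least 48 hr. Viability was read as ATP luminescence.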
# HT1080-NT tox: qHTS for induction of synthetic lethality in tumor cells producing 2HG: qHTS for the HT-1080-NT fibrosarcoma cell line; HT-1080-NT fibrosarcoma viability, CellTiter-Glo ATP luminescence, 48 h; Potency, µM (top dose mostly 46.1 µM), without a hit: at the highest dose activity, negative = less viability, most hits filed as cytotoxic; 1.6% of 360,000 active; AID 686970, 2013;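 also: NT is the 2HG producing partner of a matched IDH1 knockdown line; 0% = DMSO-treated cells and -100% = media-only wells without cells; nearly all actives have a fitted effect of over 55% in size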
#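 750 cells/well, RPMI + 5% FBS; 2 h settle, compound pin-transfer, 48 h at 37 degrees C. CellTiter-Glo 10 min RT, luminescence. Normalized to DMSO and media-only wells.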
# An asterisk follows results filed as active; i = inactive; ? = inconclusive; / = no result shown; [ ] = remark or other dose. A selection: hits, their analogues and other compounds. The true share with any hit is near 19%. Calls follow the shape of the dose curve; as a rule, active = well fitted curve in the direction sought with a large enough effect; inconclusive = small, poorly fitted or top-dose-only effect, or another doubt; inactive = no such curve, though single readings can be large; an effect the other way counts as inactive or inconclusive. Unless noted, % is scaled to controls: 0 for no effect and ±100 for the full control effect; potency is read from the fitted curve at half-maximal effect.
SMILES,KB-V1 MDR tox,KB-3-1 cytotox,TDP1 cell noCPT,HT1080 IDH1KD tx,DT40 TDP1 CPT,HT1080-NT tox
CCOC(=O)C1(CCCc2ccccc2)CCN(S(C)(=O)=O)CC1,i,i,?,-3.8%,?,-17.9%
Cc1ccc(CC(C(=O)O)C(C)C(=O)Nc2ccc(F)cc2)cc1 (centres undefined),i,i,4.0%,-2.9%,-3.8%,0.2%
O=C(NCc1ccc(F)cc1)C1CCN(C(=O)c2ccc(-n3ccc4ccccc43)s2)CC1,i,i,14.6µM*,/,16.4µM*,/
O=C1C=CC(=O)N1c1ccccc1N1C(=O)C=CC1=O,25.9µM*,?,0.581µM*,5.8µM*,0.92µM*,6.51µM*
Cc1ccc(NC(=O)CN2C(=O)CCc3ccccc32)cc1C,i,i,?,/,?,/
CCCCOc1ccc(-c2nn(-c3ccccc3)cc2C2NC(=O)NC(C)=C2C(=O)OCC)cc1 (centres undefined),i,i,?,/,?,/
CC1=C(c2ccc(C)c(C)c2)S(=O)(=O)N=C1N1CCC(C(=O)N2CCC(C)CC2)CC1,i,i,6.51µM*,/,?,/
O=C(OCc1ccccc1)/C(=C/c1ccc(Cl)cc1)NC(=O)c1ccccc1Cl,i,i,?,?,-28.9%,?
N=c1n(CCCOc2ccc(Br)cc2)c2ccccc2n1CC(N)=O,i,i,16.4µM*,?,18.4µM*,?
Cn1c(NCCOc2ccccc2Cl)nc2cc(-c3ccc(F)cc3)sc2c1=O,i,i,?,12.1%,?,5.4%
COc1ccc(CCNC(=O)c2cc(COc3c(F)cccc3F)on2)c(OC)c1,i,i,?,4.6%,?,1.8%
CCOc1ccccc1C(=O)Nc1c(C(=O)Nc2ccc(F)cc2)oc2ccccc12,?,?,2.31µM*,/,4.11µM*,/
CC(C)OCCCN1C(=O)c2[nH]nc(-c3ccccc3O)c2C1c1cccc(Cl)c1 (centres undefined),16.4µM*,?,23.1µM*,?,18.4µM*,?
O=C(c1cccn1-c1nnc(N2CCCC2)s1)N1CCN(c2ccc(Cl)cc2)CC1,i,i,23.1µM*,/,20.6µM*,/
Cc1cccc(CN(C(=S)Nc2c(C)cccc2C)c2cccnc2)c1,i,i,?,2.7%,-13.1%,10.5%
COC(=O)[C@H]1C[C@@]2(O)CN(S(=O)(=O)c3ccc(C)cc3)C[C@@]2(OC(=O)NC2CC2)C[C@H]1C(=O)OC,i,i,-27.3%,-2.5%,4.4%,11.9%
COc1ccc(-c2cnnn2-c2ccc(NC(=O)c3c(F)cccc3F)cc2)cc1,i,i,25.9µM*,/,11.6µM*,/
CCCn1c(SCC(=O)Nc2cccc(C)n2)nc2c1c(=O)n(C)c(=O)n2C,?,i,?,13.2%,18.4µM*,-0.9%
CCc1nc2c(OCc3cc(Cl)cc(Cl)c3)cccn2c1N(C)C(=O)c1cccc(OC)c1,i,i,?,?,?,?
Nc1cc2c(cc1O)CCCC2,i,i,?,-6.4%,?,-4.5%
O=C(NCC(c1cccnc1)N1CCN(c2ccccc2F)CC1)c1ccco1 (centres undefined),i,i,23.1µM*,2.2%,?,0.7%
O=C(CCSc1ccc(Br)cc1)c1ccc(O)cc1,i,i,4.11µM*,-4.4%,3.66µM*,-1.8%

# Screening data from PubChem BioAssay.
